What all share (assay): PBM binding z-score (relative to random genomic background probes); higher = stronger binding; sequences stand for … in GC…GCGATTGACAGCGTAGAATGAAGG
Assay [1] deals with FXR:RXRa (NR concentration 270 nM, RXRa partner concentration 90 nM). An outline of the steps: (§1)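 For binding z-scores, the reference was random background probes on custom Agilent 4×180K protein-binding microarrays. These arrays were incubated 1 h with ligand-free nuclear receptor dimers in PBS pH 7.4, 2% milk, 0.02% Triton X-100, 1 mM DTT, 0.2 mg/mL BSA and 0.4 mg/ml salmon testes DNA. Fluorescence was scanned after antibody detection of each partner (one per run) and regression-normalized.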

Assay [2] relates to LXRa:RXRa (NR concentration 270 nM, RXRa partner concentration 90 nM). An outline of the steps:
as §1

Assay [3] concerns LXRa homodimer (NR concentration 270 nM). An outline of the steps: as §1
Assay [4] concerns LXRb:RXRa (NR concentration 270 nM, RXRa partner concentration 90 nM). An outline of the steps:
as §1

Assay [5] concerns LXRb homodimer (NR concentration 270 nM). The procedure, abridged: as §1
The test system of assay [6] is PPARa:RXRa (NR concentration 270 nM, RXRa partner concentration 90 nM). An outline of the steps: as §1
Assay [7] has as its system PPARg:RXRa (NR concentration 180 nM, RXRa partner concentration 90 nM). An outline of the steps: as §1
The subject of assay [8] is PPARg:RXRa 270nM:90nM, anti-RXR (NR concentration 270 nM, RXRa partner concentration 90 nM). The procedure, abridged:
as §1

For assay [9], the system named is PPARg:RXRa 30nM:10nM, anti-RXR (NR concentration 30 nM, RXRa partner concentration 10 nM). An outline of the steps:
as §1

In assay [10] the test system is PPARg:RXRa 90nM:30nM, anti-RXR (NR concentration 90 nM, RXRa partner concentration 30 nM). The procedure, abridged: as §1

CAAACTAGATCACGAAAGGTCAAAGTCGAATGAC: the PBM binding z-score worked out at 5.13 in [1]; 5.95 in [2]; 5.88 in [3]; 5.7 in [4]; 2.42 in assay [5]; 5.61 in [6]. For the same sequence, the PBM binding z-score in assay [7] amounted to 4.16; in assay [8], 5.04; in assay [9] it was 2.26; in assay [10], 3.98.

In the case of TCAGACAGGTGAAGGTAACTCACGTACGCAGTCG, the PBM binding z-score is 0.8 in assay [1]; 2.26 in [2]; -0.278 in assay [3]; 0.983 in [4]; -0.343 in [5]; 1.2 in [6]. Moreover, the PBM binding z-score worked out at 0.954 in assay [7], 2.09 in assay [8], 3.55 in assay [9] and 2.75 in assay [10].

Consider GGAACGAGGGCAAGTTGATACCAGAGTTTGATGG, for which the PBM binding z-score in assay [1] is 1.04; in [2], 0.448; in assay [3] it was -0.0805; in [4], 0.373; in [5] it was 0.0862; in assay [6], 1.58. The PBM binding z-score in [7] came out at 1.31; in assay [8], 1.19; in assay [9], 0.0746; in assay [10] it was 0.594.

Regarding TTAGCAAGGTGAGCTGAGGTCGTTGATCCAACTC, the PBM binding z-score in assay [1] was 0.796; in assay [2], 1.32; in [3], -0.635; in [4] it was 0.393; in [5], -0.992; in [6], 1.72. Further, the PBM binding z-score in assay [7] is -0.0318; in assay [8] it was 0.607; in assay [9], -0.48; in [10] it was 0.182.

Take CCTAACGGGTCAAGGTTATAGCACGGGTGGTACG: the PBM binding z-score in assay [1] was determined as 4.72; in assay [2], 3.16; in [3], 0.175; in [4] it was 2.46; in assay [5], 0.225; in assay [6], 4.48. Further, the PBM binding z-score in assay [7] was 3.41; in assay [8] it was 3.67; in assay [9], 1.21; in assay [10], 2.39.

With AGACAAAGTTCACTAGGTAACGTAAGATTCAGCT, the PBM binding z-score in [1] stood at 5.15; in assay [2] it was 4.98; in assay [3], 2.65; in assay [4], 3.12; in [5] it was 1.08; in assay [6] it was 4.76. For the same sequence, the PBM binding z-score in [7] was 6; in [8], 5.55; in assay [9], 2.55; in [10], 4.7.

For the sequence TCATATAGGTAATACAGGTGAAAGACGGCATCTA, the PBM binding z-score stood at 1.16 in assay [1]; 1.28 in assay [2]; 0.842 in assay [3]; 0.947 in assay [4]; 0.0154 in assay [5]; 1.94 in assay [6]. Further, the PBM binding z-score in assay [7] was 1.92; in assay [8], 2.73; in assay [9], 4.26; in assay [10], 3.41.

For the sequence CAAACTAGGTCACCGGAAGGTCCAAGTCCGCATG, the PBM binding z-score in [1] stood at 4.24; in assay [2], 3.41; in [3], 0.716; in assay [4] it was 2.42; in assay [5], 0.547; in assay [6] it was 5.28. The PBM binding z-score in [7] was found to be 8.9; in assay [8], 7.31; in assay [9] it was 5.06; in assay [10], 7.02.

Regarding TCTTGTAGATCAACAAGAGGTTAAGAAAGATCGA, the PBM binding z-score in [1] was 0.445; in [2], 2.13; in assay [3], 0.311; in assay [4], 1.41; in [5], -0.334; in [6] it was 1.96. Also, the PBM binding z-score worked out at 0.437 in assay [7], 1.19 in [8], 2.15 in assay [9] and 1.59 in [10].

For the sequence GGAACGAGGGCAAGTTGATAGCCGAGTTTGATGG, the PBM binding z-score is 0.943 in assay [1]; 0.357 in assay [2]; -0.311 in [3]; 0.355 in assay [4]; -0.62 in [5]; 1.94 in [6]. In addition, the PBM binding z-score in assay [7] is 0.924; in [8], 1.09; in assay [9], -0.224; in [10], 0.405.

In the case of AATACAGGGTCACTAGGCCAGAGTCGGTACGAAT, the PBM binding z-score stood at 6.27 in [1]; 4.74 in assay [2]; 0.695 in assay [3]; 3.82 in [4]; 0.88 in [5]; 5.61 in assay [6]. The PBM binding z-score in [7] was 8.1; in assay [8] it was 6.36; in assay [9], 3.03; in [10], 5.2.

For the sequence ACTATTAGTTGAGATGAGGGCAACCGATAGGTTG, the PBM binding z-score turned out to be 1.23 in assay [1]; 0.291 in assay [2]; 0.338 in assay [3]; 0.212 in assay [4]; 0.0544 in [5]; 0.427 in assay [6]. For the same sequence, the PBM binding z-score in assay [7] was 0.607; in [8] it was 0.07; in assay [9], 0.15; in [10], 0.083.

The values above are taken from the supplement of paper PMC6555819.
